Giardia kill – kills Giardia lamblia | Giardia lamblia trophozoite viability | activity change, % at 7.66 µM, hits read low | 340,000 compounds, 0.15% hits | AID 540267; in the data active = activity change below about -80%; inconclusive = between about -30% and that limit;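 also: parasites exposed to compound for two days anaerobically before the ATP read; % is scaled to controls: 0 for no effect and ±100 for the full control effect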
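Anaerobic 48 hrs incubation at 37 deg C of 100 trophozoites/well with test compounds; ATPLite 1-Step luminescence, 15-30 min RT, reports cellular ATP as viability.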
Rango release inh – inhibitors of RanGTP-induced Rango-importin beta complex dissociation; O95149+P62826; Biochemical FRET Rango-importin beta, RanGTP-induced dissociation; Potency, µM (titrated, usually from 46.1 µM), inactives show at the top dose activity change, negative = inhibition; 340,000 compounds, 0.071% hits; AID 540253; also: potency is read from the fitted curve at half-maximal effect; % of control where 0% means no effect; nearly all actives have a fitted effect of over 45% in size
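Two FRET readings bracket the reaction: one 5 min after compound meets Rango–importin beta, another 45 min after RanGTP-RCC1 (0.6 uM Ran, 0.2 uM RCC1, 2 mM GTP) is added. Only the second defines inhibition.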
Integrin act MD – integrin-mediated muscular dystrophy alleviation activation | alpha7betagal myoblasts, beta-gal FDG fluorescence, 48 h | Potency, µM (series often up to 38.3 µM), without a hit: top-dose activation, usual class: activators | 350,000 compounds, 0.064% hits | AID 624291; active = well fitted activation curve with a large enough effect; inconclusive = small, poorly fitted or top-dose-only effect; inactive = no such curve, though single readings can be large or run the other way;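 also: potency is read from the fitted curve at half-maximal effect; 100% = response of the positive control SU9516; nearly all actives have a fitted effect of over 60% in size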
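alpha7betagal+/- myoblasts (passage 13, 250/well) treated 48 h at 37C with compounds at 1:260 dilution of DMSO stock. Lysed, then beta-galactosidase activity read as FDG fluorescence (ex 480/em 540) after 30 min, with pre-read for autofluorescence.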
uPA surface inh – cell surface uPA generation inhibition; cell surface uPA generation assay, qHTS; Potency, µM (titrated, usually from 38.3 µM), inactives show at the top dose activity change, negative = inhibition, usual class: inhibitors; AID 540303; 330,000 compounds, 0.31% hits; active = well fitted inhibition curve with a large enough effect; inconclusive = small, poorly fitted or top-dose-only effect; inactive = no such curve, though single readings can be large or run the other way; tested in mouse RAW 264.7 cells; also: potency is read from the fitted curve at half-maximal effect; % is scaled to controls: 0 for no effect and ±100 for the full control effect; nearly all actives have a fitted effect of over 55% in size
Rango complex inh – inhibitors of Rango-importin beta complex formation; Q14974; Rango CFP/YFP FRET sensor + importin beta, 45 min; Potency, µM (top dose mostly 92.2 µM), inactives show top-dose inhibition of complex formation; 340,000 compounds, 0.031% hits; AID 540263;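 also: potency is read from the fitted curve at half-maximal effect; 0% = DMSO wells and 100% = buffer wells lacking importin beta; nearly all actives have a fitted effect of over 15% in size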
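FRET biosensor (snurportin 1 IBB flanked by EYFP and cerulean), 50 nM, with compound 5 min, then 0.125 microM importin beta in PBS, 1 mM DTT, 0.02% Tween-20, 0.1% BSA. CFP/YFP ratio read after 45 min at room temperature; pre-read flags interference.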
* hit, by the source's call; ? = inconclusive; / = no result given. This is a sample that favours compounds with a hit; in the whole collection about 0.59% have one here. Unless noted, calls follow the shape of the full dose curve.

SMILES	Giardia kill	Rango release inh	Integrin act MD	uPA surface inh	Rango complex inh
O=C(/C=C/c1ccc([N+](=O)[O-])s1)N1CCN(c2ccccc2)CC1	?	-30%	-26%	?	?
N#CCCN(C(=S)NC(=O)c1cccs1)c1ccccc1F	13	18%	20%	-3%	1%
COc1ccc(-c2nc(-c3ccccn3)no2)cc1	-81*	-6%	10%	1.4µM*	0%
O=C(Nc1nnc(C2CC2)o1)c1ccc(S(=O)(=O)N2CCCc3ccccc32)cc1	?	0%	-9%	6.3µM*	-3%
c1ccc(CN2CCCC3(CCCN(Cc4nc(CC5CC5)no4)C3)C2)cc1 (configuration not stated)	12	5%	8.9µM*	11%	-3%
O=S(=O)(NC(=NC1CCCCC1)c1ccccc1F)c1ccccc1	12	20%	10µM*	1%	-1%
O=C(Nc1ccc(-n2cccn2)cc1)C1CCCCN1Cc1cccc2c1OCO2 (configuration not stated)	39	11%	-32%	?	0%
Nc1nc(NCc2ccc(Cl)c(Cl)c2)c2[nH]cnc2n1	-16	/	/	/	/
Cc1ccccc1-c1nc(-c2ccccn2)no1	?	0%	0%	?	-1%
CCCCNc1c(-c2ccc(SC(C)CC)cc2)nc2ccccn12 (configuration not stated)	-14	?	-42%	2µM*	?
Clc1ccc(-c2nc(-c3ccccn3)no2)cc1Cl	?	-3%	-13%	-21%	4%
Cc1ccc(-c2c(C3C4C=CCCC4(C)C(=O)N3Cc3ccccc3)ccc3ccccc23)cc1 (configuration not stated)	8	/	/	/	/
COc1ccc(N2CCCC2)c(NC(=O)c2ccc([N+](=O)[O-])o2)c1	-86*	?	7.9µM*	/	-1%
Cc1ncc([N+](=O)[O-])n1CCOC(=O)c1ccc(Cl)cc1Cl	?	0%	8%	1%	-4%
O=C(NC(C(=O)N/N=C/c1cccc2ccccc12)c1n[nH]c(=O)c2ccccc12)c1ccccc1 (configuration not stated)	17	-3%	-33%	3%	-2%
COCc1nnc(NC(=O)c2ccc(S(=O)(=O)N3CCCc4ccccc43)cc2)o1	6	-4%	-44%	-15%	-2%
CCOC(=O)Cn1cc(/C=C/[N+](=O)[O-])c2ccccc21	-8	1%	-21%	10µM*	4%
COc1ccc(Nc2ncnc3ccc(C)cc23)cc1	-8	-4%	3.5µM*	21%	?
CCN(CC)CCOC(=O)c1ccc(N/C=C(/C#N)c2nc(-c3ccc4c(c3)OCO4)cs2)cc1	-103*	-18%	-18%	-1%	?
COc1ccc(CC2=CC(=O)c3ccccc3C2=O)cc1	34	-14%	-61%	?	3%
Cc1cc(Nc2ccc(C)c(C)c2)c2ccccc2n1	11	12%	-35%	-11%	2%
Brc1ccc(N=Nc2ccc3ccccc3n2)cc1	-81*	-11%	-3%	-12%	?
COC(=O)CCC(=O)OC1(C)C(=O)C2=CN(c3ccc(OC)cc3)C(c3ccc(OC)cc3)=CC2=C(Br)C1=O (configuration not stated)	-7	?	16%	-3%	?
Cc1ccc(C)c(S(=O)(=O)N2CCN(C(=O)c3sccc3C)CC2)c1	14	-4%	7%	-2%	-1%
O=C(O)c1cccc(NC(=O)c2ccc(Cl)c(S(=O)(=O)N3CCCCCC3)c2)c1	0	42%	19%	6.3µM*	1%
SMILES	Giardia kill	Rango release inh	Integrin act MD	uPA surface inh	Rango complex inh
CCCCc1ccc(NC(=O)CSc2nc(=O)n3cc(C)ccc3n2)cc1	-4	-13%	-53%	-2%	?
O=C(Nc1ccc(N2CCCC2)c(Cl)c1)c1ccc([N+](=O)[O-])o1	?	5%	-72%	-4%	-1%
COc1ccc(NC(=O)OCCn2c([N+](=O)[O-])cnc2C)cc1	-87*	26%	-11%	3%	-1%
O=C(/C=C/c1ccc([N+](=O)[O-])s1)N1CCCC1	-87*	-24%	-67%	11µM*	1%
CCOC(=O)c1sc(NC(=O)C(C)(C)C)cc1C	-13	19%	-8%	11µM*	-2%
CCOc1ccc(C(=O)Nc2ccc3[nH]ncc3c2)cc1	?	1%	?	5µM*	0%
Cc1nn(C)cc1C1C2=C(CC(C)(C)CC2=O)N(c2ccccc2)C2=C1C(=O)CC(C)(C)C2	17	8.2µM*	22%	-3%	?

Screening results from PubChem BioAssay.
